{"source": "paper PMC7862700", "about": "“An all-to-all approach to the identification of sequence-specific readers for epigenetic DNA modifications on cytosine”", "test_in_all_cases": "DAPPL (digital affinity profiling via proximity ligation, sequencing); 10 mM Tris-HCl pH 7.5, 50 mM NaCl, 1 mM DTT, 4% glycerol, room temperature, 30 min; GST-TFs on glutathione beads, 16-mer random dsDNA library, 0.1% formaldehyde crosslink after washing; high values mean tight binding", "conditions_in_all_cases": "protein: recombinant; tags: N-terminal GST; dsDNA, one strand shown", "key": {"[1]": {"target": "T1, FLI1 (Homo sapiens, UniProt Q01543 1-452)", "T1 sequence": "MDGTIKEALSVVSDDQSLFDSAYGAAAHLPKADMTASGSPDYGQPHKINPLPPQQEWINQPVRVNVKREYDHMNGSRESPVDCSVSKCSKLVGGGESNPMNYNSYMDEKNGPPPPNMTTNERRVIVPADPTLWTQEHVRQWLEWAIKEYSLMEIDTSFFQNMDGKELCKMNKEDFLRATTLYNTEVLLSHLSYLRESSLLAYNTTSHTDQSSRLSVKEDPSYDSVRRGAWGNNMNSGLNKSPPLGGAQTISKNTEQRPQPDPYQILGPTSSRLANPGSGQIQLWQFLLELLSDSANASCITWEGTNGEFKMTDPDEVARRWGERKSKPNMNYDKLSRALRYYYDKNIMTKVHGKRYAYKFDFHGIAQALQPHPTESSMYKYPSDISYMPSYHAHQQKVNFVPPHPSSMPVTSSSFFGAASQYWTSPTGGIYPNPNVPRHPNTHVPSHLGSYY", "method_in_brief": "(§1)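 Yeast served to express human transcription factors as GST fusions, which were then captured on glutathione beads and labelled with DNA barcodes. Pooled with a tag-only sample, they were incubated with 200 nmole of a 16-mer random double-stranded DNA library for 30 min at room temperature in Tris/NaCl/DTT/glycerol buffer, washed, crosslinked with 0.1% formaldehyde, ligated by proximity, amplified by PCR and sequenced. Dividing each hexamer's read frequency for a factor by its frequency for the tag-only sample gives the binding signal.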"}, "[2]": {"target": "T2, ELK1 (Homo sapiens, UniProt P19419 1-428)", "T2 sequence": "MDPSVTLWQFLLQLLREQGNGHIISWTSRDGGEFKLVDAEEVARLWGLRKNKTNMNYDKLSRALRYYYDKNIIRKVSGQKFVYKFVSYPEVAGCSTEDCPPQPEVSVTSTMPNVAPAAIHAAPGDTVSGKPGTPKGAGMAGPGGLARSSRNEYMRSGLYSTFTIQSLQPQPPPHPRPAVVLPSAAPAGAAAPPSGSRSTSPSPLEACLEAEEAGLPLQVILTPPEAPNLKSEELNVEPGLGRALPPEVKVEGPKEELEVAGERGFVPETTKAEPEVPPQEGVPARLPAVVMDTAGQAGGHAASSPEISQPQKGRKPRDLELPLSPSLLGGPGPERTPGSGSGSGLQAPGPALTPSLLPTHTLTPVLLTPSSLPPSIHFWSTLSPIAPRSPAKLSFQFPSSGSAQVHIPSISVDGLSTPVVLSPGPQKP", "method_in_brief": "as §1"}, "[3]": {"target": "T3, GABPA (Homo sapiens, UniProt Q06546 1-454)", "T3 sequence": "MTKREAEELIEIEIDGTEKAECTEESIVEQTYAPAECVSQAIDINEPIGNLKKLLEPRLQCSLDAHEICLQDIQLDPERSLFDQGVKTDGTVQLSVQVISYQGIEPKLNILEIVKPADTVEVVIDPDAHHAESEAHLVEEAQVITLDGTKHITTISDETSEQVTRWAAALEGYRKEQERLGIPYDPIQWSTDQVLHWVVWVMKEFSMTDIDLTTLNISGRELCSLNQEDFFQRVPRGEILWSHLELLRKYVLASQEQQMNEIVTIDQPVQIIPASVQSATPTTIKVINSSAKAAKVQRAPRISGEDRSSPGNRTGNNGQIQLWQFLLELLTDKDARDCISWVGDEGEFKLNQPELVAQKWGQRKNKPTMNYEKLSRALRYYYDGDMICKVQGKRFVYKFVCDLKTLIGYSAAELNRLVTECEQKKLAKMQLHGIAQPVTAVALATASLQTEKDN", "method_in_brief": "as §1"}, "[4]": {"target": "ELF1 (Homo sapiens, UniProt P32519 1-619)", "sequence (P32519 whole entry)": "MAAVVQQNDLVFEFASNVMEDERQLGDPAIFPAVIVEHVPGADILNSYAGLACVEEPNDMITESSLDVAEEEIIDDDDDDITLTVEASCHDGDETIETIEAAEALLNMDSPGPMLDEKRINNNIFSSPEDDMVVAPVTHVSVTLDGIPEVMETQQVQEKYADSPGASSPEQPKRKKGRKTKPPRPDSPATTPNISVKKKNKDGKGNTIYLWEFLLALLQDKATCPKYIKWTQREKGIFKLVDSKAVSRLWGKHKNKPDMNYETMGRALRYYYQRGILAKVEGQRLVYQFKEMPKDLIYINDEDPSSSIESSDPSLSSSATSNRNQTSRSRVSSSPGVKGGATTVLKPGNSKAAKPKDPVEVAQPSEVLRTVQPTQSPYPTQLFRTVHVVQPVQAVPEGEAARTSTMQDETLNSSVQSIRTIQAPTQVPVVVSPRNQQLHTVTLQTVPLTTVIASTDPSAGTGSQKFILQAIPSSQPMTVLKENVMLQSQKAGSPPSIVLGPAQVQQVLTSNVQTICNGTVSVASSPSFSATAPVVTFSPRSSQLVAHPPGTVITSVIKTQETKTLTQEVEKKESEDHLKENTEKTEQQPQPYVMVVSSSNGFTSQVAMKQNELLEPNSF", "method_in_brief": "as §1"}, "[5]": {"target": "T4, SPIC (Homo sapiens, UniProt Q8N5J4 1-248)", "T4 sequence": "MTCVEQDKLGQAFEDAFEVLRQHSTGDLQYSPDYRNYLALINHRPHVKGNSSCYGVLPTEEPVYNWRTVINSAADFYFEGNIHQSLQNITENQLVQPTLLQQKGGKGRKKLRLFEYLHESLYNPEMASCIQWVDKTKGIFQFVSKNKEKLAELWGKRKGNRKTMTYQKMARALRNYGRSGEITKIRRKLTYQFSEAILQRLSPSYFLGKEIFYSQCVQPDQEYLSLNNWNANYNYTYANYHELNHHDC", "method_in_brief": "as §1"}, "[6]": {"target": "ELF4 (Homo sapiens, UniProt Q99607 1-663)", "sequence (Q99607 whole entry)": "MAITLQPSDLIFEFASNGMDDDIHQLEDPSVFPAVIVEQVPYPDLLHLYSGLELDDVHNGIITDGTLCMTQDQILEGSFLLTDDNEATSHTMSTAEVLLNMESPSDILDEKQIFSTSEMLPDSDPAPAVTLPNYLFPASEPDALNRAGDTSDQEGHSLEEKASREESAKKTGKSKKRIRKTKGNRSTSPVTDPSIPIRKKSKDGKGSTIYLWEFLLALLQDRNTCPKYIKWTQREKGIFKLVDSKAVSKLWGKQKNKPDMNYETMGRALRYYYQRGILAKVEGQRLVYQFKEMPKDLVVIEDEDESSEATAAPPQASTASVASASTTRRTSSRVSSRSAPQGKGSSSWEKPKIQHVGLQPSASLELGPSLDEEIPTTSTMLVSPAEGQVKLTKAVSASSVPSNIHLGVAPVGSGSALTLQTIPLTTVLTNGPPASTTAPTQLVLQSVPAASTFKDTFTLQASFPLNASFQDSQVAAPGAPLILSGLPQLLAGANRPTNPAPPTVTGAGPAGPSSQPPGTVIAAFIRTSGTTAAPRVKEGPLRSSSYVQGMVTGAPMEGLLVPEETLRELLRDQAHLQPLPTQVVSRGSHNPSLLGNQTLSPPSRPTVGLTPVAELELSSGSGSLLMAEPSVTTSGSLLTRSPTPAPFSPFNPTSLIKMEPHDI", "method_in_brief": "as §1"}, "[7]": {"target": "T5, ELK4 (Homo sapiens, UniProt P28324-2 1-405)", "T5 sequence": "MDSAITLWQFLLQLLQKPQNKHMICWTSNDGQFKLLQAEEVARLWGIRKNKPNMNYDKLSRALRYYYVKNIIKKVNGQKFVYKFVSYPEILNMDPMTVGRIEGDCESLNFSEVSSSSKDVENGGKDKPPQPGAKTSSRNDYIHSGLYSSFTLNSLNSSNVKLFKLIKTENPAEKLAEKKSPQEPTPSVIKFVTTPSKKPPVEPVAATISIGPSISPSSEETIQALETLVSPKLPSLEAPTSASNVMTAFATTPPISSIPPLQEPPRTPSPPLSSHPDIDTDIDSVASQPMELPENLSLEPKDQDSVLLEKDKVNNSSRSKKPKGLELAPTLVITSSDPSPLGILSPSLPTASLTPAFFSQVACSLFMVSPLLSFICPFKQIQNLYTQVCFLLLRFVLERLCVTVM", "method_in_brief": "as §1"}, "[8]": {"target": "T6, ETV2 (Homo sapiens, UniProt O00321 1-342)", "T6 sequence": "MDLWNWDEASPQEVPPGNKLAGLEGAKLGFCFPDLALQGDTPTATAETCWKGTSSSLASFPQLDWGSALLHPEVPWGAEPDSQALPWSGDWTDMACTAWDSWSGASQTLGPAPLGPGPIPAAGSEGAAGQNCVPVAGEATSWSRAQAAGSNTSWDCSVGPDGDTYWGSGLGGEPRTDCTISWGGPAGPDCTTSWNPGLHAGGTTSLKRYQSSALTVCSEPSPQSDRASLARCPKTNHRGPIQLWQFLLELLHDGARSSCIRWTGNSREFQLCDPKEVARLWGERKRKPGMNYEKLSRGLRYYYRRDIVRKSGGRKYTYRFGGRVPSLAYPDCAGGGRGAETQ", "method_in_brief": "as §1"}, "[9]": {"target": "T7, ELF3 (Homo sapiens, UniProt P78545 1-371)", "T7 sequence": "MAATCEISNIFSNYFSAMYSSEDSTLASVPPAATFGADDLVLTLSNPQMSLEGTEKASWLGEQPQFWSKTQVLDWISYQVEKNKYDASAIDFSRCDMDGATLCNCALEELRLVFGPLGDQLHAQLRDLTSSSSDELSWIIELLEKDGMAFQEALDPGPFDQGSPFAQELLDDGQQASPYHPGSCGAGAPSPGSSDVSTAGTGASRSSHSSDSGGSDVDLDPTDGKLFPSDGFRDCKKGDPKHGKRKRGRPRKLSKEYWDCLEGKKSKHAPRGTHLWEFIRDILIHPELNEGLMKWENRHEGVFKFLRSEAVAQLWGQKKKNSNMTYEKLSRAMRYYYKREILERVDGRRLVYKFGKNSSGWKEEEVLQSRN", "method_in_brief": "as §1"}, "[10]": {"target": "ETV1 (Homo sapiens, UniProt P50549 1-477)", "sequence (P50549 whole entry)": "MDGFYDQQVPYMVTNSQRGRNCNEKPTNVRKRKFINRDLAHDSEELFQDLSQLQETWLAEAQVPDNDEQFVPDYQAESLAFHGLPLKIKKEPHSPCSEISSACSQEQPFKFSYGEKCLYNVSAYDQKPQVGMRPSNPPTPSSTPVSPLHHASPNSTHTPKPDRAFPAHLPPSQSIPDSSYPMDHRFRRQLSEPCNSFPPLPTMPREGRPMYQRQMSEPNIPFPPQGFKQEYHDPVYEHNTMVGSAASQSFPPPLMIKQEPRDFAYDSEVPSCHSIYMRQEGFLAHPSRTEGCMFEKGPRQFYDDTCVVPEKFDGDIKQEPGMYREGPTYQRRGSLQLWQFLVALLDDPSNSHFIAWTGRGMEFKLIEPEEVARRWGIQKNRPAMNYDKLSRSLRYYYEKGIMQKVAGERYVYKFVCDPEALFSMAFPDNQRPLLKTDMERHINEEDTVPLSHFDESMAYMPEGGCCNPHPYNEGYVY", "method_in_brief": "as §1"}, "[11]": {"target": "T8, ERF (Homo sapiens, UniProt P50548 1-548)", "T8 sequence": "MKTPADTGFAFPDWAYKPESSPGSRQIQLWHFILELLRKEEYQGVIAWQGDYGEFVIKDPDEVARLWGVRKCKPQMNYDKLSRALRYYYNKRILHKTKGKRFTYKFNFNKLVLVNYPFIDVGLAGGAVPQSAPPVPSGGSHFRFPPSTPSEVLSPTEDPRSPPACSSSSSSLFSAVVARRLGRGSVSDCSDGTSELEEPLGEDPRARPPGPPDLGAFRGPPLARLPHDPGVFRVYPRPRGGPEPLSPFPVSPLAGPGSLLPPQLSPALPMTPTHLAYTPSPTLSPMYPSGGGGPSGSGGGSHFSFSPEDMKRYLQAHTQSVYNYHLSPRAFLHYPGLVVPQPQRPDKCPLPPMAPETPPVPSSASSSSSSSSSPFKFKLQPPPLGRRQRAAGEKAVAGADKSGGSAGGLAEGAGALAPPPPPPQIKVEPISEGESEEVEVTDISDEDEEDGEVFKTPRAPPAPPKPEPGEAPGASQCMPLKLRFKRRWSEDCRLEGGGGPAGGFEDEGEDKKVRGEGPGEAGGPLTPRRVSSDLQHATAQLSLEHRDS", "method_in_brief": "as §1"}, "[12]": {"target": "T9, ETV7 (Homo sapiens, UniProt Q9Y603 1-341)", "T9 sequence": "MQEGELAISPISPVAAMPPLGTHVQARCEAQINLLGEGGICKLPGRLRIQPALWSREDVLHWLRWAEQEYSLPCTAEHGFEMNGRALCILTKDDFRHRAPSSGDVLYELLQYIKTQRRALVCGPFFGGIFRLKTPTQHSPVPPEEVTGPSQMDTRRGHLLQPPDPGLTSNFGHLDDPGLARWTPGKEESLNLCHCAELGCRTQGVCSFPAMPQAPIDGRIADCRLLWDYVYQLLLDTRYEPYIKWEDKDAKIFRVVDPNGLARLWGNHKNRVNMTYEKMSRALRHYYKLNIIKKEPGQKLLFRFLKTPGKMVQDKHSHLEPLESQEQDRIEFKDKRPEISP", "method_in_brief": "as §1"}, "[13]": {"target": "T10, ETV3 (Homo sapiens, UniProt P41162-2 1-143)", "T10 sequence": "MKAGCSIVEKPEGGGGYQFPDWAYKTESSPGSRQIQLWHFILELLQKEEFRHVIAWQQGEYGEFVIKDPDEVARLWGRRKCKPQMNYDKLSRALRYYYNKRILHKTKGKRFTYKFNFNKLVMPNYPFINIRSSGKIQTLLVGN", "method_in_brief": "as §1"}}, "data": [{"sequence": "ACTTGA", "values": [{"measurement": "binding signal", "setting": "[1]", "value": "1.1 fold enrichment (6-mer frequency, TF over GST control)"}, {"measurement": "binding signal", "setting": "[2]", "value": "1.1 fold enrichment (6-mer frequency, TF over GST control)"}, {"measurement": "binding signal", "setting": "[3]", "value": "1 fold enrichment (6-mer frequency, TF over GST control)"}, {"measurement": "binding signal", "setting": "[4]", "value": "1.02 fold enrichment (6-mer frequency, TF over GST control)"}, {"measurement": "binding signal", "setting": "[5]", "value": "1 fold enrichment (6-mer frequency, TF over GST control)"}, {"measurement": "binding signal", "setting": "[6]", "value": "1.07 fold enrichment (6-mer frequency, TF over GST control)"}, {"measurement": "binding signal", "setting": "[7]", "value": "1.14 fold enrichment (6-mer frequency, TF over GST control)"}, {"measurement": "binding signal", "setting": "[8]", "value": "1.13 fold enrichment (6-mer frequency, TF over GST control)"}, {"measurement": "binding signal", "setting": "[9]", "value": "1.04 fold enrichment (6-mer frequency, TF over GST control)"}, {"measurement": "binding signal", "setting": "[10]", "value": "1.07 fold enrichment (6-mer frequency, TF over GST control)"}, {"measurement": "binding signal", "setting": "[11]", "value": "1.01 fold enrichment (6-mer frequency, TF over GST control)"}, {"measurement": "binding signal", "setting": "[12]", "value": "1.08 fold enrichment (6-mer frequency, TF over GST control)"}, {"measurement": "binding signal", "setting": "[13]", "value": "1.07 fold enrichment (6-mer frequency, TF over GST control)"}]}]}
